Calls of active or inactive are those of the source.
Experiments:
[1] = E. coli DRC41 culture turbidity changes, primary screen, E. coli filamentation inducer project, strain DRC41, OD650, 48 h (AID 1152);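 note: E. coli MC1000 strain DRC41 lacking acrAB efflux pump and sulA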; conditions: E. coli DRC41 (acrAB sulA), higher = more signal, called active from +8 up or from −8 down
[2] = small-molecule binders of probe aLefty1, primary screen, biochemical, small-molecule microarray, 635/667 nm fluorescence (AID 1153); conditions: higher = more signal;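 note: score merges spot fluorescence with signal-to-noise ratio from the scanned slide images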
[3] = PSAC antagonists in infected red cells, primary screen, cell-based, P. falciparum Indochina, OD700, 1 h (AID 1154); conditions: P. falciparum Indochina infected RBC osmotic lysis, higher = more signal, called active from +8 up or from −8 down
[4] = PSAC antagonists in infected red cells, primary screen, cell-based, P. falciparum Indochina, OD700, 2 h (AID 1155);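 note: lysis reports solute entry through the parasite surface anion channel PSAC; channel blockers reduce lysis of infected cells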; conditions: P. falciparum Indochina infected erythrocytes, osmotic lysis OD700; higher = more signal, called active from +8 up or from −8 down
[5] = osmotic lysis modulators in infected erythrocytes, primary screen, PSAC antagonist project, cell-based, P. falciparum Indochina, OD700, 3 h (AID 1156); conditions: higher = more signal, called active from +8 up or from −8 down
[6] = PSAC antagonists in infected red cells, primary screen, cell-based, P. falciparum Indochina, OD700, 18 h (AID 1157); conditions: P. falciparum Indochina infected erythrocytes, osmotic lysis OD700, 18 h; higher = more signal, called active from +8 up or from −8 down
[7] = modulators of S6 phosphorylation in cells, primary screen, cell-based, A549, cytoblot, luminescence, serum-stimulated (AID 1158); conditions: A549 phospho-S6 cytoblot, 5 h, higher = more signal;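 note: serum-stimulated A549 lung adenocarcinoma cells; signal is phosphorylated S6 detected by cytoblot immunostaining with HRP secondary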
[8] = target: NADPH oxidase 2 (Homo sapiens) (UniProt P04839); experiment: NOX2-dependent H2O2 signal modulators, primary screen, NOX inhibitor project, cell-based, HEK293-NOX2, PMA-stimulated, Amplex Red fluorescence (AID 1159); conditions: 45 min, higher = more signal, called active from +8 up or from −8 down; note: test concentration not given here
Chain of NADPH oxidase 2 (Homo sapiens) (P04839 whole entry, looked up): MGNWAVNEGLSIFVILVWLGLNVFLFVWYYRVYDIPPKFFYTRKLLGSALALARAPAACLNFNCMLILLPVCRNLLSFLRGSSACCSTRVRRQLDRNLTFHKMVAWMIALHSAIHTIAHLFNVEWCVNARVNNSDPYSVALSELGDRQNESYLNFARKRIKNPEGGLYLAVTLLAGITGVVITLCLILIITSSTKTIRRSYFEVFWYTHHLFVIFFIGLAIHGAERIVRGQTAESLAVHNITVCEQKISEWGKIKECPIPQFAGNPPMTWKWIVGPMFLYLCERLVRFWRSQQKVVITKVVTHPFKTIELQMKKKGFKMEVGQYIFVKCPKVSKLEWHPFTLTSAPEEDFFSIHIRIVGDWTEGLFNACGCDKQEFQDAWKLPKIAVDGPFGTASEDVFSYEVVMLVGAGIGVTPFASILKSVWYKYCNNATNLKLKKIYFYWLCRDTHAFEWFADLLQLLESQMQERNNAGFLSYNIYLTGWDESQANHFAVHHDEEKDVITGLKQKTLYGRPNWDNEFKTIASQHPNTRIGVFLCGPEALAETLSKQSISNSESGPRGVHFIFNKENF

[9] = target: NADPH oxidase 4 (Homo sapiens) (UniProt Q9NPH5); experiment: NOX4-dependent H2O2 signal modulators, primary screen, NOX inhibitor project, cell-based, HEK293-NOX4, tetracycline-induced, Amplex Red fluorescence (AID 1160); conditions: 45 min, higher = more signal, called active from +8 up or from −8 down
Chain of NADPH oxidase 4 (Homo sapiens) (Q9NPH5 whole entry, looked up): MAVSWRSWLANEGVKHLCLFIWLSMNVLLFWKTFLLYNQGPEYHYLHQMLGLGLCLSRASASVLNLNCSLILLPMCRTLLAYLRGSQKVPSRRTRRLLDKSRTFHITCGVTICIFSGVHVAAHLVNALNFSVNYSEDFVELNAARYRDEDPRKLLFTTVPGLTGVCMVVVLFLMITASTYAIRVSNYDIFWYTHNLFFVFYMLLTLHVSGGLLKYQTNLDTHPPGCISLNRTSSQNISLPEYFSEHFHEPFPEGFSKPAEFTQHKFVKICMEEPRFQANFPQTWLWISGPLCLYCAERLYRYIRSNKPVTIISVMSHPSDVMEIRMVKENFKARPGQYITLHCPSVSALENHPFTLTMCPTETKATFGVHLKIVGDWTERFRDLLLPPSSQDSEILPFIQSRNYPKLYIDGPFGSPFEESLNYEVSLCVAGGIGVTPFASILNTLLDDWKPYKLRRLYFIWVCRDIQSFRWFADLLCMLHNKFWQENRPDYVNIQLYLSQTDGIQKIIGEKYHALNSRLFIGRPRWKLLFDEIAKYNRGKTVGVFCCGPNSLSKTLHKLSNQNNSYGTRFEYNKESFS

[10] = target: NADPH oxidase 5 (Homo sapiens) (UniProt Q96PH1); experiment: NOX5-dependent H2O2 signal modulators, primary screen, NOX inhibitor project, cell-based, HEK293-NOX5, Amplex Red fluorescence (AID 1161); conditions: HEK293-NOX5, ionomycin, 45 min, higher = more signal
Chain of NADPH oxidase 5 (Homo sapiens) (Q96PH1 whole entry, looked up): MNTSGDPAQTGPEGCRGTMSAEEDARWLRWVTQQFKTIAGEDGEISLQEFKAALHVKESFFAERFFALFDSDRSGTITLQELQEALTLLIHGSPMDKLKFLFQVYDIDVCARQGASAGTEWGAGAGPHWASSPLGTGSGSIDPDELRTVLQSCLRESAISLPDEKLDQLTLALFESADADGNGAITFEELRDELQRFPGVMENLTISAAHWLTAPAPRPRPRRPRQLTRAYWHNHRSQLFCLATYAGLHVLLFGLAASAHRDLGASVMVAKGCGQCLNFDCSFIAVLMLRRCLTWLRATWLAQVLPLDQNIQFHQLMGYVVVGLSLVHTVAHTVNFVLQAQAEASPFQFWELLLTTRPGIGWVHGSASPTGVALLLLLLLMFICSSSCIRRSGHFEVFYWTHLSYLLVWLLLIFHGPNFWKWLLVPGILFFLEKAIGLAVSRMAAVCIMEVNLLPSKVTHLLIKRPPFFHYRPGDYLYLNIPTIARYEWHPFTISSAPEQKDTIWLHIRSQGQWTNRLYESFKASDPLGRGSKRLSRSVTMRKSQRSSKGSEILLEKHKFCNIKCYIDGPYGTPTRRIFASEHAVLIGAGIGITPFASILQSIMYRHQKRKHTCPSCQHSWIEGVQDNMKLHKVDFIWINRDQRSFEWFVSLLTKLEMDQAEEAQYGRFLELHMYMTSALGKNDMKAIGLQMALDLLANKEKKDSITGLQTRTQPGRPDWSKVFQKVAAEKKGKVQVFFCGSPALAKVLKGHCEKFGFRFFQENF

[11] = A549 cell viability effects, profiling panel, calcein-AM fluorescence, 48 h, basal (AID 1162); conditions: higher = more signal; note: test concentration not given here
[12] = adipocyte viability effects, profiling panel, cell-based, 3T3-L1 adipocytes, calcein-AM fluorescence, 48 h, basal (AID 1163); conditions: 3T3-L1 adipocytes viability, higher = more signal; note: test concentration not given here
[13] = HepG2 cell viability effects, profiling panel, calcein-AM fluorescence, 48 h, basal (AID 1164); conditions: higher = more signal; note: test concentration not given here
[14] = MM1S cell viability effects, profiling panel, calcein-AM fluorescence, 48 h, basal (AID 1165); conditions: higher = more signal;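 note: viability of MM1S multiple myeloma cells under basal unstimulated conditions; test concentration not given here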
[15] = basal RPMI8226 viability, no added stimulus, profiling panel, cell-based, calcein-AM fluorescence, 48 h, PK04 Diversity Set (AID 1166); conditions: RPMI8226 myeloma viability, higher = more signal;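 note: cells grown under basal conditions without added stimulus; test concentration not given here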
[16] = basal HepG2 mitochondrial membrane potential changes, profiling panel, cell-based, JC-1 fluorescence, 24 h, 100 nL compound (AID 1167); conditions: higher = more signal; note: test concentration not given here
[17] = basal 3T3-L1 adipocyte mitochondrial potential changes, profiling panel, cell-based, JC-1 fluorescence, 3T3-L1 adipocytes, 24 h, 100 nL compound (AID 1168); conditions: JC-1 mitochondrial fluorescence, higher = more signal, called active from +8 up or from −8 down; note: test concentration not given here
[18] = basal RPMI8226 mitochondrial membrane potential changes, profiling panel, cell-based, JC-1 fluorescence, 24 h, 100 nL compound (AID 1169); conditions: RPMI8226 myeloma, JC-1 mitochondrial potential fluorescence, higher = more signal; note: test concentration not given here
[19] = basal MM1S mitochondrial membrane potential changes, profiling panel, cell-based, JC-1 fluorescence, 24 h, 100 nL compound (AID 1170); conditions: higher = more signal; note: test concentration not given here
[20] = A549 lung cancer cell viability effects, profiling panel, resazurin fluorescence, 24 h, PK04 Diversity Set (AID 1171); conditions: higher = more signal, called active from +8 up or from −8 down; note: test concentration not given here

SMILES	z-score [1]	composite z-score [2]	z-score [3]	z-score [4]	z-score [5]	z-score [6]	z-score [7]	z-score [8]	z-score [9]	z-score [10]	z-score [11]	z-score [12]	z-score [13]	z-score [14]	z-score [15]	z-score [16]	z-score [17]	z-score [18]	z-score [19]	z-score [20]
CC(C)NC(=O)[C@@]1(c2ccc([N+](=O)[O-])cc2)CC(=O)N(CC23CC4CC(CC(C4)C2)C3)[C@@H]1c1ccc(CO)cc1I	-0.805 (inactive)	0.167	18.8 (active)	5.45 (inactive)	1.59 (inactive)	1.28 (inactive)	0.018	2.19 (inactive)	0.215 (inactive)	1.35	-1.58	0.58	-4.89	-3.8	-4.29	0.421	0.402 (inactive)	-0.929	-2.08	-3.65 (inactive)
CCCC[C@H]1OB(O)C[C@H]2C1=C(C)C[C@H]1C(=O)N(C)C(=O)[C@H]12	-0.908 (inactive)	-0.147	0.39 (inactive)	-0.123 (inactive)	-0.974 (inactive)	0.0834 (inactive)	0.292	-0.76 (inactive)	0.332 (inactive)	-0.235	-0.203	-0.623	-1.02	-2.27	-0.848	-1.79	-0.467 (inactive)	0.391	0.203	-0.794 (inactive)
CO[C@H]1O[C@H](CO)[C@@H](OC(=O)Nc2ccc(C#N)cc2)[C@H](OC(=O)c2cc3ccccc3[nH]2)[C@H]1OC(=O)c1cc2ccccc2[nH]1	2.89 (inactive)	0.254	3.44 (inactive)	0.178 (inactive)	1.71 (inactive)	-0.418 (inactive)	2.06	-3.9 (inactive)	-0.214 (inactive)	-4.49	2.71	0.221	0.837	-2.28	-0.909	-1.55	0.53 (inactive)	-0.405	-0.384	-1.49 (inactive)
CCN1C(=O)[C@H]2[C@H]3[C@H](O)[C@H](O)CC(=NOCc4ccccc4)[C@@H]3CC[C@H]2C1=O	0.401 (inactive)	0.0224	0.425 (inactive)	-1.09 (inactive)	-0.0231 (inactive)	-2.2 (inactive)	2.27	-0.521 (inactive)	-0.0627 (inactive)	0.388	0.391	0.817	1.43	0.565	-0.714	0.402	0.752 (inactive)	-0.0637	-0.758	-0.725 (inactive)
CO[C@H]1COC(=O)CC=C[C@H](C)[C@@H](NS(=O)(=O)c2ccc(C)cc2)COC(=O)CC=C[C@@H]1C	-1.05 (inactive)	-0.194	0.0723 (inactive)	-1.13 (inactive)	0.157 (inactive)	-0.592 (inactive)	5.19	0.0288 (inactive)	0.256 (inactive)	0.622	0.368	0.902	0.605	-0.204	0.15	-0.0318	-1.58 (inactive)	0.0791	-1.17	-0.0226 (inactive)
CC(C)CON=C1C[C@@H](O)[C@@H](O)[C@@H]2[C@@H]3C(=O)N(Cc4ccccc4)C(=O)[C@@H]3CC[C@@H]12	0.102 (inactive)	0.148	0.252 (inactive)	0.227 (inactive)	0.65 (inactive)	-0.0378 (inactive)	0.524	1.39 (inactive)	0.387 (inactive)	-0.0393	-0.785	0.449	-0.946	0.479	-0.129	0.173	-0.272 (inactive)	-0.313	-0.659	0.676 (inactive)
CC(CCN1CCCCc2nc(C)c(C)cc21)=NOC(C)CN1CCCCc2nc(C)c(C)cc21 (stereo not given)	-2.08 (inactive)	0.235	1.38 (inactive)	0.329 (inactive)	0.964 (inactive)	0.587 (inactive)	-0.839	-1.47 (inactive)	-3.07 (inactive)	-1.31	-0.282	-0.0335	-1.12	-2.33	-0.696	3.61	-1.2 (inactive)	0.308	-0.16	0.661 (inactive)
C=CC[C@@H]1C=C[C@H](ON=C[C@@H](OC)[C@H](C)C=CCC(=O)OC)[C@@H](CO)O1	0.324 (inactive)	0.0533	0.815 (inactive)	1.25 (inactive)	-0.335 (inactive)	0.465 (inactive)	-0.782	-0.022 (inactive)	-0.102 (inactive)	-0.255	0.812	-0.933	0.623	0.486	-0.939	-0.0676	-0.862 (inactive)	0.461	-0.448	-0.498 (inactive)
O=C1[C@H]2[C@H]3[C@H](O)[C@H](O)CC(=NOCc4ccccc4)[C@H]3CC[C@H]2C(=O)N1c1ccc(F)cc1F	-0.139 (inactive)	-0.761	9.01 (active)	1.42 (inactive)	0.155 (inactive)	-0.304 (inactive)	-0.392	-4.97 (inactive)	0.187 (inactive)	-0.471	0.213	0.118	-0.196	0.772	0.471	0.577	0.918 (inactive)	0.305	-0.801	-0.0399 (inactive)
COc1ccc(O[C@H]2C=C[C@@H](c3ccccc3)O[C@@H]2COC(=O)CCC(C)=NOC[C@@H](C)[C@H](OCc2ccccc2)C(C)C)cc1	-0.72 (inactive)	-0.278	0.857 (inactive)	0.55 (inactive)	0.607 (inactive)	0.294 (inactive)	-0.656	0.796 (inactive)	0.478 (inactive)	0.329	-0.0801	0.13	-0.442	-0.0358	-1.02	0.577	-1.61 (inactive)	0.815	-0.146	1 (inactive)
CCOC(=O)NN=C1C[C@@H](O)[C@@H](O)[C@@H]2[C@@H]3C(=O)N(CC)C(=O)[C@@H]3CC[C@@H]12	-0.562 (inactive)	0.0053	-0.485 (inactive)	-0.246 (inactive)	-0.493 (inactive)	-0.336 (inactive)	0.123	-1.43 (inactive)	0.0593 (inactive)	-0.641	0.296	-0.538	0.322	0.0379	0.288	-0.495	-0.852 (inactive)	-0.151	-0.662	0.45 (inactive)
COC(=O)[C@H](C)NC(=O)CCC1CC(OC(=O)NCCc2ccc(F)cc2)CC2(CCCC(COC(=O)NCCc3ccc(Cl)cc3)O2)O1 (stereo not given in full)	0.954 (inactive)	-0.0464	1.83 (inactive)	0.316 (inactive)	-0.0413 (inactive)	0.2 (inactive)	0.0808	0.431 (inactive)	0.778 (inactive)	0.612	0.98	-0.154	0.649	-1.14	-0.227	0.341	0.313 (inactive)	0.437	-0.324	0.544 (inactive)
CCCC=C(CCC)[C@@H](NC(=O)c1ccc(-c2ccccc2)cc1)c1ccc(C(=O)OC)cc1	-1.23 (inactive)	0.547	0.626 (inactive)	0.453 (inactive)	-0.104 (inactive)	0.987 (inactive)	0.692	-0.0895 (inactive)	1.13 (inactive)	1.81	-1.34	-1.51	-0.166	-0.116	-1.62	-3.18	0.393 (inactive)	-0.834	-1.29	0.747 (inactive)
C=CCN1C(=O)[C@]2(O[C@H](CCn3cc(CCO)nn3)[C@@H]([Si](C)(C)c3ccc(OC)cc3)[C@@H]2C)c2cc(N3CCOC3=O)ccc21	-0.902 (inactive)	0.0509	6.82 (inactive)	0.536 (inactive)	-0.5 (inactive)	0.376 (inactive)	0.199	0.111 (inactive)	3.32 (inactive)	1.57	0.0694	0.654	-0.316	-2.64	-1.37	0.464	-0.0813 (inactive)	-0.585	-0.539	0.333 (inactive)
c1ccc(C2NCCc3c2[nH]c2ccccc32)cc1 (stereo not given)	-1.78 (inactive)	0.155	1.07 (inactive)	0.709 (inactive)	0.806 (inactive)	-0.0204 (inactive)	-0.513	0.943 (inactive)	-0.561 (inactive)	1.23	-0.479	0.381	-0.704	-0.402	-0.742	-2.18	-0.424 (inactive)	0.0801	0.299	0.272 (inactive)
COC(=O)[C@@H]1CC[C@H](C)[C@@H](c2ccc(C)cc2)N1C(=O)c1ccc(C=NOC(C)CN2CCCCc3nc(C)c(C)cc32)cc1 (stereo not given in full)	0.173 (inactive)	-0.0449	1.21 (inactive)	0.369 (inactive)	1.03 (inactive)	0.367 (inactive)	-0.122	-0.202 (inactive)	-1.62 (inactive)	0.64	-1.19	-0.0501	-2.59	-2.73	-4	-0.414	-1.72 (inactive)	-1.16	-1.54	2.21 (inactive)
COc1ccc([Si](C)(C)[C@@H]2[C@@H](CCO)O[C@]3(C(=O)N(Cc4ccc(NC(C)=O)cc4)c4ccccc43)[C@H]2C)cc1	0.694 (inactive)	0.16	23 (active)	7.13 (inactive)	-0.199 (inactive)	0.0087 (inactive)	0.339	-0.371 (inactive)	-0.0308 (inactive)	0.207	-1.98	1.37	-2.77	-2.47	-3.9	-1.29	-0.0969 (inactive)	-1.18	-1.93	-3.2 (inactive)
COC(=O)CC=C[C@@H](C)[C@@H](C=NO[C@H](C)c1cn([C@@H]2COC[C@H]2O)nn1)OC	0.319 (inactive)	-0.0003	0.813 (inactive)	0.499 (inactive)	0.5 (inactive)	0.415 (inactive)	0.502	-0.0191 (inactive)	0.488 (inactive)	-0.0693	0.947	-0.0678	0.185	0.415	-0.507	1.2	-0.39 (inactive)	0.146	-0.469	-0.567 (inactive)

Reference: PubChem BioAssay
